High-throughput results: PubChem, National Center for Advancing Translational Sciences (NCATS)
KB-3-1 tox: KB-3-1 parental cell cytotoxicity; Potency, µM (highest dose often 46.1 µM), actives largely listed as cytotoxic; AID 1347075; KB-3-1 viability, CellTiter-Glo ATP luminescence, 72 h; 400,000 compounds, 1.4% hits; further: nearly all actives have a fitted effect of over 60% in size
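Multi-concentration cytotoxicity screen in KB-3-1 cells grown in DMEM lacking phenol red with 10% FBS. After 72 h at 37 °C with compound, ATP-dependent luminescence was recorded.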
HepG2 viability: HepG2 cytotoxicity, counter-screen for TGF-b inhibitors. HepG2 CAGA-GFP viability, ATP luminescence, 18 h. Potency, µM (series often up to 46.1 µM), most hits filed as cytotoxic. 410,000 compounds, 0.76% hits. AID 588856
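HepG2 CAGA-GFP cells (1000/well, DMEM with 1% FBS) received compound, then TGF-beta at 500 pg/mL final, and were incubated 18 hours at 37 degrees C. Viability was read by CellTiter-Glo luminescence. Media-only wells were set as complete cell-killing and DMSO as no toxicity.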
HT1080 IDH1KD tx: HT-1080 IDH1 knockdown cell toxicity (counter line). 360,000 compounds, 2% hits. AID 686971. HT-1080 IDH1 knockdown viability, ATP luminescence, 48 h. Potency, µM (highest dose often 46.1 µM), hits mostly cytotoxic
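Viability of IDH1-knockdown HT-1080 fibrosarcoma cells was assessed by CellTiter-Glo after 48 h at 37 °C with titrated compound; concentration-effect curves were classified by fit quality and response size.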
HT1080-NT tox: kills 2HG-producing HT-1080-NT fibrosarcoma cells; Potency, µM (titrated, usually from 46.1 µM), most hits filed as cytotoxic; HT-1080-NT fibrosarcoma viability, CellTiter-Glo ATP luminescence, 48 h; 360,000 compounds, 1.6% hits; AID 686970;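 further: NT is the 2HG producing partner of a matched IDH1 knockdown line; nearly all actives have a fitted effect of over 55% in size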
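750 cells/well, RPMI + 5% FBS; 2 h settle, compound pin-transfer, 48 h at 37 degrees C. CellTiter-Glo 10 min RT, luminescence. Normalized to DMSO and media-only wells.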
TGFb inhibitor: TGF-b pathway inhibition | Potency, µM (series often up to 46.1 µM), actives largely listed as inhibitors | 410,000 compounds, 1.2% hits | HepG2 CAGA-GFP TGF-b/SMAD3 reporter, GFP fluorescence, 18 h; TGF-beta stimulated, 500 pg/mL final; further: nearly all actives have a fitted effect of over 65% in size
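Using HEPG2 CAGA-GFP reporter cells at 1000 cells/well, we pinned test compounds, stimulated with recombinant TGF-beta (500 pg/mL final) and measured total well GFP after 18 h.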
KB-V1 cytotox: KB-V1 MDR subline cytotoxicity; KB-V1 MDR cells viability, CellTiter-Glo, 72 h; Potency, µM (series often up to 46.1 µM), hits mostly cytotoxic; 400,000 compounds, 3.4% hits; AID 1347076; further: nearly all actives have a fitted effect of over 60% in size
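Following 72 h at 37 degrees C with compound, KB-V1 cell viability was read by CellTiter-Glo luminescence, medium being phenol-red-free DMEM plus 10% FBS; concentration-response parameters came from normalized, curve-fitted qHTS data.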
Hits are given with their value; i = inactive; ? = inconclusive; nt = not tested or not shown; [ ] = another dose, or the depositor's remark. Only some compounds are listed: those with a hit (about 6.6% of all), similar ones and a draw of the others. The call rests on the fitted dose curve; in most records, active means well fitted curve in the direction sought with a large enough effect; inconclusive means small, poorly fitted or top-dose-only effect, or another doubt; inactive means no such curve, though single readings can be large; an effect the other way counts as inactive or inconclusive.

SMILES	KB-3-1 tox	HepG2 viability	HT1080 IDH1KD tx	HT1080-NT tox	TGFb inhibitor	KB-V1 cytotox
Cc1nc2cc(C(=O)N3c4ccccc4CC3C)ccc2s1 (centres undefined)	20.6µM	i	13µM	11.6µM	i	?
Cc1cccc(S(=O)(=O)c2c(N)n(Cc3ccco3)c3nc4ccccc4nc23)c1	?	i	?	i	i	18µM
O=C1C=C(c2ccccc2)C(=O)N1Nc1ccccc1	?	i	?	i	?	i
Cc1cc(SCC(=O)N(C)CC(=O)Nc2ccc(F)cc2)nc2ccccc12	i	i	?	i	?	5.17µM
CSc1ccc2nnc(-c3cccc(F)c3)n2n1	i	i	i	i	i	13µM
CCCCC(CCc1ccccn1)C(=O)c1ccccc1 (centres undefined)	i	i	i	i	i	16.4µM
CCCCSCCCNC(=O)c1c[nH]c2ccc(S(=O)(=O)Nc3cccc(OC)c3)cc2c1=O	nt	i	nt	nt	i	nt
CC(=O)c1c(C)[nH]c(C(=O)COc2ccc3ccc(=O)oc3c2)c1C	i	i	i	i	i	?
CCCCN(CC)Cc1ccc(CNC(=S)Nc2c(C)cc(C)cc2C)o1	i	i	i	i	i	?
Cc1ccc(/C=C/C(=O)c2ccc(C)cc2)cc1	i	i	i	i	i	i
COC(=O)c1ccc(OCCOCCOc2cccc3ccc(C)nc23)cc1	i	i	i	i	i	15µM
Cc1ccc(C(=O)O/N=C\c2ccc(N3CCCCC3)c([N+](=O)[O-])c2)cc1	?	i	i	i	i	7.31µM
O=C(CCCCCCCC(=O)c1ccccc1)c1ccccc1	i	i	i	i	i	i
CCC(C)C(=O)Nc1nc(C)c(-c2csc(Nc3ccc(Cl)cc3)n2)s1 (centres undefined)	6.5µM	i	i	i	?	i
COc1ccc(OC)c(NC(=O)c2csnn2)c1	i	i	nt	nt	i	i
COc1ccc(NS(=O)(=O)c2ccc(Cl)c(NC(=O)c3cccnc3Cl)c2)cc1	i	i	i	i	?	21µM
Cc1cccc(N2CC(c3nc4ccccc4n3CCC3CCCCC3)CC2=O)c1 (centres undefined)	?	i	nt	nt	?	i
CC(=O)c1cccc(NC(=O)C2Cc3c(-c4cccc(C(C)=O)c4)ccnc3O2)c1 (centres undefined)	i	i	i	i	i	21µM
CSc1ccc(/C=C/C(=O)Nc2ccccc2)cc1	i	i	?	?	i	i
COc1ccc(C(C)=O)cc1CSc1nnc(-c2ccncc2)n1C	i	i	i	i	i	i
CN(c1ccccc1)S(=O)(=O)c1cccc(NC(=O)c2ccc(=O)[nH]n2)c1	i	i	i	i	i	i
CCCCn1cc2c(c1-c1ccc(Cl)cc1)c(=O)n(C)c(=O)n2C	i	i	nt	nt	?	i
Cc1cc(C)nc(SCC(=O)Nc2ncc(Cc3cccc(Cl)c3)s2)n1	i	i	?	i	?	4.61µM
Cc1ccn2cc(-c3ccc(NS(=O)(=O)c4ccccc4)cc3)nc2c1	i	i	i	i	i	16µM
COc1ccc(CCn2c(=N)c(C(=O)NCc3ccco3)cc3c(=O)n4ccccc4nc32)cc1OC	i	i	i	i	i	i
SMILES	KB-3-1 tox	HepG2 viability	HT1080 IDH1KD tx	HT1080-NT tox	TGFb inhibitor	KB-V1 cytotox
c1ccc(Cc2nnc3sc(C4COc5ccccc5O4)nn23)cc1 (centres undefined)	i	i	i	i	?	15µM
C/C(=N\S(=O)(=O)c1ccc(C)cc1)N1CCN(S(=O)(=O)c2ccccc2)C1C(C)C (centres undefined)	i	i	i	i	i	5.8µM
C[C@]12CC[C@@H]3c4ccc(O)cc4CC[C@H]3[C@@H]1CC[C@@H]2O	i	i	?	?	i	?
Nc1ccc(C(=O)N/N=C/c2sc(N3CCOCC3)nc2-c2ccccc2)cc1	i	i	i	i	i	i
CCn1c(CN2CCOCC2)nc2cc(NC(=O)c3ccc([N+](=O)[O-])cc3)ccc21	16.4µM	i	nt	nt	i	?
C/C(=N\Nc1ccccc1)c1cccc(N)c1	i	i	i	i	i	i
Cc1cc2nc(-c3ccc(SCc4ccccc4C#N)nc3)[nH]c2cc1C	i	i	i	?	i	21µM
COc1ccc(-n2nc3c(N4CCCC(C(=O)NCc5ccccc5C)C4)nnc(C)c3c2C)cc1 (centres undefined)	nt	i	nt	nt	5µM	nt
CCn1c(CNC(=O)c2ccc(OC)cc2)nnc1SCC(=O)Nc1ccc(C)cc1	i	i	nt	nt	?	i
CN1C(=S)SC(N(O)C(=O)Nc2ccc(Cl)c(Cl)c2)C1(C)C (centres undefined)	?	i	?	i	?	18.4µM
CCOC(=O)C1CCCN(C(=O)c2ccc(NC(=O)c3nsc4ccccc34)cc2)C1 (centres undefined)	i	i	nt	nt	i	i
O=C(CC(=O)Nc1cccc(F)c1)Nc1cccc(F)c1	i	i	i	i	i	i
Cc1ccc(-n2ncc3c(NC4CCCCCC4)ncnc32)cc1	i	i	nt	nt	i	i
Cc1onc(-c2c(F)cccc2Cl)c1C(=O)Nc1cccc2nsnc12	18.4µM	i	?	i	i	18.4µM
CN1C(=O)c2ccccc2Sc2ccc(NC(=O)COc3ccc(Cl)cc3)cc21	?	i	nt	nt	2.8µM	8.2µM
Cc1cccc(CSc2nc(=O)c3c(n2C)NC(=O)CC3c2cc(F)cc(F)c2)c1 (centres undefined)	i	i	nt	nt	i	?
C/C(=N\NC(=O)c1cc(-c2ccncc2)nc2ccccc12)c1ccc(N2CCOCC2)cc1	i	i	10µM	21µM	i	i
O=c1c2ccccc2oc2cc(-c3ccc4[nH]ccc4c3)ccc12	?	i	3.7µM	?	?	i
O=S(=O)(c1ccc2oc3ccccc3c2c1)N1CCCC1	i	i	i	i	i	i
O=C(O)c1ccc(S(=O)(=O)/N=C2\C=C(Nc3ccccc3F)C(=O)c3ccccc32)cc1	?	4.5µM	8.2µM	?	3.2µM	?
CCOc1ccc(-n2c(=O)c3c(C)c(C(=O)N(C)C)sc3n(CC(=O)Nc3c(C)cc(C)cc3C)c2=O)cc1	nt	i	nt	nt	i	nt
Cc1ccc2ccccc2c1CSc1nc(N)nc2c1ncn2CC(C)C	i	i	?	i	?	21µM
Cc1ccc(S(=O)(=O)NCc2ccccc2)cc1C(=O)N1CCN(S(=O)(=O)c2ccccc2)CC1	i	i	i	i	i	i
COc1cccc(-c2cnc3c(NC(C)=O)cc(-c4ccc(C(=O)NC5CC5)cc4)cn23)c1	?	i	20.6µM	18.4µM	i	i
O=C(CSc1nnc(-c2ccc(O)cc2)o1)N1CCOCC1	i	i	i	i	i	i
COc1ccc(-n2c(SCC(=O)Nc3cc(C)on3)nc3c(c2=O)SC(C)C3)cc1 (centres undefined)	i	i	i	i	i	i
